A selection: hits, their analogues and other compounds. The true share with any hit is near 2.9%.
SNCA viab count = reduces viability of HEK-293 SNCA reporter cells; HEK-293-SNCA-luc viability, GF-AFC fluorescence, 24 h; Potency, µM (series often up to 57.1 µM), inactives show top-dose activity change, negative = cytotoxicity, actives largely listed as cytotoxic; hit rate 0.12% among 150,000; AID 1671193;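 note: potency is the fitted concentration of half-maximal effect; 0% = DMSO-treated cells and -100% = medium-only wells without cells; nearly all actives have a fitted effect of over 30% in size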
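HEK-293-SNCA-luc cells (1500/well) plated 24 h, then exposed 24 h to a dilution series; GF-AFC added 30 min at 37C, fluorescence 405/540 nm; normalised to medium-only and DMSO wells, Hill fit.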
SNCA expr inh = reduces expression of the alpha-synuclein gene. AID 1671194. HEK-293 SNCA-luciferase knock-in, luminescence, 24 h. hit rate 0.17% among 140,000. Potency, µM (titrated, usually from 57.2 µM), without a hit: at the top dose activity change, negative = inhibition, usual class: inhibitors;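 note: potency is the fitted concentration of half-maximal effect; plate controls were DMSO cells for no effect and cell-free wells for full effect; nearly all actives have a fitted effect of over 45% in size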
KDM5B inhibitor = KDM5B demethylase inhibition; Q9UGL1; KDM5B demethylase, FDH-coupled NADH fluorescence (FDH is formaldehyde dehydrogenase); Potency, µM (titrated, usually from 57.7 µM), actives largely listed as inhibitors; hit rate 2.6% among 220,000; AID 1347165; note: potency is the fitted concentration of half-maximal effect; 0% is about no effect; nearly all actives have a fitted effect of over 70% in size
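Inhibition is measured as reduced NADH fluorescence generation from FDH coupling to formaldehyde release. Truncated KDM5BΔAP at 200 nM final acts on H3K4me3 peptide (12.5 µM in substrate mix) in pH 7.5 HEPES buffer with Tween-20, 30 min, room temperature.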
IP6K1 inh = blocks human inositol hexakisphosphate kinase 1; IP6K1 kinase, ADP-Glo luminescence, 2 h; active compounds read low; AID 1645851; activity change, % (series mostly up to about 58 µM); hit rate 0.81% among 140,000; in the data active = activity change below about -25%; note: % is set by controls: 0 for no effect and ±100 for the full control effect
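ADP-Glo luminescence measures ADP made by human IP6K1 during a 2 h RT reaction with ATP/IP6 (mix at 1.3 mM/130 uM); top library doses 57.5 and 19.1 uM final.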
The depositor's hits bear a star; i = inactive; ? = inconclusive; · = not tested or not shown; [ ] = dose if it differs, or a comment. Unless noted, calls come from the whole dose curve; as a rule, active = well fitted curve in the direction sought with a large enough effect; inconclusive = small, poorly fitted or top-dose-only effect, or another doubt; inactive = no such curve, though single readings can be large; an effect the other way counts as inactive or inconclusive.

SMILES | SNCA viab count | SNCA expr inh | KDM5B inhibitor | IP6K1 inh
COCCN1CC2(CCCN(c3cc(C)c4ccccc4n3)C2)CCC1=O (stereo not drawn) | 3% | 24% | 28µM* | -4
CN1CCCC2(C1)CN(C)c1ccc(C(=O)NCC3CCCCC3)cc12 (stereo not drawn) | -2%[87.6 µM] | -7%[87.6 µM] | 35µM* | -12
CC[C@H]1CN(S(=O)(=O)c2ccc(OC)cc2)CC[C@H]1CC(=O)N1CCC(C(=O)OC)CC1 | -17% | -9% | i | -12
CN1CCC(Cn2ccc3c(N4CCOCC4)nc(-c4ccc5cn[nH]c5c4)cc32)CC1 | -15%[87.6 µM] | -24%[87.6 µM] | 35µM* | 6
COc1ccc(-c2cc(C(=O)NCc3cccnc3)c3c(c2)N(C)CCO3)cc1OC | -7%[87.6 µM] | 2%[87.6 µM] | ? | -6
CN(C)C[C@@H]1CN(c2ccccn2)C[C@H]1NC(=O)Cn1c(=O)oc2ccccc21 | 4% | 13% | 22µM* | 19
O=C(c1cccs1)N1CCN(c2nnc3ccccn23)CC1 | 4% | -9% | 22µM* | 19
COc1ccccc1C(=O)NCc1nnc2cc(-c3nc(C)no3)ccn12 | 0% | 3% | 10µM* | 6
COc1ccc(Nc2ccc3c(n2)CN(Cc2ccccc2C)C(=O)CO3)cc1 | ? | -12%[87.6 µM] | 35µM* | -12
COC(=O)[C@@H]1Cc2c([nH]c3ccccc23)[C@H]2C[C@@H](NC(C)C)C[C@@H](c3ccc(C)cc3)N21 | -26%[87.6 µM] | -25%[87.6 µM] | 28µM* | 0
CCCc1ccc(S(=O)(=O)N2CCN(C3(CC)CCN(C(=O)NC)C3)CC2)cc1 (stereo not drawn) | -2% | 5% | i | 1
Cc1ccccc1-c1cnc2[nH]cc(CC(=O)NCc3cccnc3)c2c1 | 0%[87.6 µM] | -15%[87.6 µM] | ? | -7
Cc1ccc(NC(=O)c2cc3c(N(C)Cc4ccccc4)nc(C)cn3n2)c(F)c1 | 9% | -14% | 10µM* | 15
C=CCOc1nc2c(c(=O)n(Cc3ccccc3)c(=O)n2C)n1C | · | · | i | ·
COc1cc(-c2onc(C)c2C(=O)NCCSC)cc(OC)c1OC | 7% | 8% | 32µM* | -2
CN(C)CCN(C)C(=O)c1ccc(-c2ncc3cnc(-c4cccc(F)c4)cn23)cc1 | -2%[87.6 µM] | 14%[87.6 µM] | 40µM* | 2
Brc1cccc(-c2noc(Cc3ccccc3)n2)c1 | · | · | i | ·
Cn1c(=O)n(Cc2cccc(Cl)c2)c(=O)c2c1ncn2Cc1ccccc1 | · | · | i | ·
COc1ccc(-c2noc([C@@H]3Cc4nc[nH]c4CN3Cc3cccs3)n2)cc1 | -22%[87.6 µM] | ? | ? | -16
Cc1ccc(CN2CCCn3nc(C)c(-c4ccccc4-c4ccccc4)c32)o1 | -14%[87.6 µM] | ? | 35µM* | 7
O=C(NCc1ccco1)N1CCCC2(C1)Nc1cccnc1NC2=NCc1ccccc1 (stereo not drawn) | 0% | -1% | 25µM* | 1
O=C(NC1CCCC(C(F)(F)F)C1)c1cc2c(F)cccc2s1 (stereo not drawn) | · | · | i | ·
O=C(NCc1cccc(Cl)c1)c1nc2sccn2c1-c1ccncc1 | -6% | 7% | · | 5
COc1cccc(-c2cc3c(=O)n(CC(O)c4cccc(C#N)c4)ccn3n2)c1 (stereo not drawn) | -13% | 80% | 22µM* | -8
COCc1nc2nc(-c3ccccc3)c(Nc3ccncc3)cc2n1C | -1%[87.6 µM] | -18%[87.6 µM] | ? | 4
SMILES | SNCA viab count | SNCA expr inh | KDM5B inhibitor | IP6K1 inh
COCCNc1ncccc1-c1noc([C@@H]2CCCN2CC(C)(C)C)n1 | -11%[87.6 µM] | -13%[87.6 µM] | 35µM* | 23
CC(C)(C)C(=O)COC(=O)c1ccccc1SCC1CCCO1 (stereo not drawn) | · | · | i | ·
O=C(NCc1nnc2ccc(-c3ccc(Cl)cc3)nn12)c1cccc(Br)c1 | 6% | -14% | 28µM* | 14
Cc1nn(C)c(C)c1CC(=O)Nc1nc(C2CC2)cs1 | · | · | i | ·
COc1ccc(-c2nc3c(c(-c4ccccc4)n2)CN(C(C)=O)CC3)cc1 | 10% | 26% | 28µM* | -10
N#Cc1ccc(CN2CCC3(COc4ccccc4C(=O)N3)C2)cc1 (stereo not drawn) | 11%[87.6 µM] | -12%[87.6 µM] | 40µM* | 17
CCCCn1nc(C(=O)NCCN2CCOCC2)c2ccccc2c1=O | · | · | i | ·
Cn1cccc1CN[C@H]1[C@H](O)[C@@H](N2CCCC2)[C@@H]2OC[C@H]1O2 | 4%[87.6 µM] | 14%[87.6 µM] | 25µM* | 1
COC(=O)CNC(=O)c1ccc2nnc(-c3ccc(C(F)(F)F)cc3)n2c1 | -3% | -2% | · | 11
Cc1ccc(-c2ccc3nnc(CNC(=O)Cc4cccc(C)c4)n3n2)cc1 | -8% | -9% | ? | -14
COc1cccc(-c2cc3c(=O)n(CCNC(=O)c4cc(Cl)ccc4F)ccn3n2)c1 | 1% | 29% | 25µM* | -13
COCCN(Cc1nccs1)C(=O)c1cnc(-c2ccccn2)[nH]c1=O | -16% | ? | 11µM* | 21
FC(F)(F)c1ccc(N2CCC(N[C@@H]3C[C@@H]4OCC[C@@H]43)CC2)nc1 | 6% | -14% | 20µM* | 5
COc1ccccc1-c1cc(C(=O)NCCc2ccc(Cl)cc2)c2cnn(C)c2n1 | -7% | 8% | 79µM* | -10
COc1ccc(-c2ccc3nnc(CNC(=O)c4ccccc4Cl)n3n2)cc1 | -4% | -14% | 28µM* | 4
CCOCCCNC(=O)N1CCC(Cc2nc(-c3ccncc3)n[nH]2)CC1 | 0% | -25% | 32µM* | -9
Cc1ccc(NC(=O)Nc2ccccc2)c(=O)n1CC(=O)N1CCN(c2ccccc2)CC1 | 10% | 6% | 28µM* | -6
CN1CCOC[C@H]2CCN(C(=O)c3cccc4[nH]ccc34)C[C@H]21 | -14% | -24% | 25µM* | 0
COc1ccc(C)cc1NC(=O)CC(c1cccc(F)c1)n1cccc1 (stereo not drawn) | · | · | i | ·
O=C(Nc1nnc(-c2ccccc2)o1)C1CCN(S(=O)(=O)c2cccc(Cl)c2Cl)CC1 | · | · | i | ·
O=C1OC[C@@H]2CCNCc3ccccc3N12 | 3%[87.6 µM] | 28%[87.6 µM] | i | -9
CCOC(=O)c1c(S(=O)(=O)Nc2ccc(OC)c(Cl)c2)c(C)n(C)c1C | · | · | i | ·
C=C1C(=O)O[C@@H]2[C@H]3C(C)=CC(=O)C3=C(C)[C@@H](OC(=O)/C(C)=C\C)[C@H](O)[C@@H]12 | ? | · | · | 8
CN(C)C(=O)CNC(=O)c1cccc(-c2ccsc2)c1 | -9%[12.5 µM] | 33%[87.6 µM] | · | 5
CC(=O)Nc1cccc(-c2nc(-c3c(C)noc3C)cc3cc(CO)oc23)c1 | -4%[87.6 µM] | 57%[87.6 µM] | 40µM* | -12
SMILES | SNCA viab count | SNCA expr inh | KDM5B inhibitor | IP6K1 inh
COCc1ccc2c(c1)c(OC(C)(C)C(=O)NCc1ccncc1)nn2CCC(C)C | -6%[87.6 µM] | ? | ? | -7
CCN1CCN(CC2CCCN2)CC1 (stereo not drawn) | · | · | i | ·
Cc1noc(C)c1-c1cc2cc(CN(C)C)oc2c(Nc2cccnc2)n1 | -1%[87.6 µM] | 38%[87.6 µM] | 28µM* | -11
Cc1cc(C=O)c(C)[nH]1 | · | · | i | ·
O=C(O)CNC(=O)CC(F)(F)F | · | · | i | ·
Cc1ccc(/C=C/c2onc(C)c2S(=O)(=O)N2CCC(C(=O)NCc3ccco3)CC2)cc1 | -4% | 3% | ? | 4
COc1ncccc1C(=O)N1CCc2onc(-c3cccc4ccccc34)c2C1 | 10% | 15% | ? | -6

Bioassay records from PubChem.
